Test results as given in PubChem BioAssay AID449762 (Southern Research Specialized Biocontainment Screening …, 2010).
Hit rate of the full screen: of about 330,000 compounds, about 1,900 (0.58%) were called active. Another 4% or so got no clear call; they are omitted. Rule as the data show it: inconclusive = inhibition above about 70% without an active follow-up result; inactive = below that. Not all results are given here. Measured potencies and affinities stand elsewhere.

assay: M. tuberculosis growth inhibition, HTS (AID 449762);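 also: bacterial growth assessed after seven days of incubation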; conditions: M. tuberculosis H37Rv growth inhibition, 7H9 media; at 25 µM; stronger effect = higher value

Structure (SMILES) | inhibition
COc1ccc(N2CC(C(=O)O)CC2=O)cc1 (stereo unspecified) | -12.1% (inactive)
COc1ccc(CN=C(C)c2c(C(F)(F)F)[nH]n(-c3nc4ccccc4s3)c2=O)cc1 | -13.3% (inactive)
CCC(=NCc1ccccc1)c1c(C(F)(F)F)[nH]n(-c2nc3ccccc3s2)c1=O | -0.69% (inactive)
COc1ccccc1NC(=O)CSc1nn2c(=O)c(C)nnc2s1 | -20.7% (inactive)
Cc1cc(C)nc(SCCCNCc2c(F)cccc2Cl)n1 | 0.32% (inactive)
Cc1ccc(-n2c(C)nc3ccsc3c2=O)cc1 | 9.48% (inactive)
Cc1ccc(-n2c(Cl)c(Cl)[nH]c(=O)c2=O)cc1 | -6.67% (inactive)
Cc1noc(C)c1COc1ccccc1C(=O)N1CCN(S(=O)(=O)c2ccccc2C(F)(F)F)CC1 | -1.24% (inactive)
COC(=O)c1cccc(NC(=O)Cc2ccccc2[N+](=O)[O-])c1C | 2.19% (inactive)
OC(Cn1cncn1)c1ccc(Cl)cc1 (stereo unspecified) | -4.52% (inactive)
O=C(NCc1ccccc1)NC12CC3CC(CC(C3)C1)C2 | -2.17% (inactive)
Cc1ccc(CNC(=O)NC23CC4CC(CC(C4)C2)C3)cc1 | 7.32% (inactive)
Cc1noc(C)c1COc1ccc(C(=O)OCC(N)=O)cc1 | 12.9% (inactive)
Cc1noc(C)c1COc1ccc(C(=O)OCC(=O)NC2CCCCC2C)cc1 (stereo unspecified) | 48.8% (inactive)
Cc1ccc(N2CC(C(=O)NC3=NCCS3)CC2=O)cc1 (stereo unspecified) | 4.82% (inactive)
CCc1ccc2oc(-c3ccc(OC)cc3)cc(=Nc3cccc(C(=O)O)c3)c2c1 | 39.4% (inactive)
COc1ccc(-c2cc(=Nc3c(C)n(C)n(-c4ccccc4)c3=O)c3ccccc3o2)cc1 | 35.5% (inactive)
CNC(=O)c1cnn(-c2nc(-c3ccc(OC)cc3)cs2)c1C(F)(F)F | 9.09% (inactive)
CCN1CCc2c(OCC(=O)Nc3ccccc3)cccc2C1=O | -8.51% (inactive)
COc1cccc(-c2cc(C(F)(F)F)nc(N3CCC(C)CC3)n2)c1 | 2.81% (inactive)
O=C(COC(=O)C1=COCCO1)Nc1ccccc1 | 65.9% (inactive)
O=C(COC(=O)C1=COCCO1)NCc1ccc(F)cc1 | 5.31% (inactive)
COc1ccc(CNC(=O)COC(=O)C2=COCCO2)cc1 | 12.1% (inactive)
CC(=O)c1cccc(NC(=O)COC(=O)C2=COCCO2)c1 | -0.86% (inactive)
CCCCN1C(=N)N([C@@H](CCC)CN2CCC[C@H]2CN2C(N)=NC[C@@H]2Cc2ccccc2)C[C@H]1[C@H](C)CC | 4.76% (inactive)
CCCCN1C(=N)N([C@@H](C)CN2CCC[C@H]2CN2C(N)=NC[C@@H]2Cc2ccccc2)C[C@H]1Cc1ccccc1 | 67.2% (inactive)
